Among the data in PubChem BioAssay (NCI) are growth values, retold here.

Values joined by “and” are separate entries in the source; they are usually repeats but may differ in a detail not shown here. Identical values can stand only once. Compounds without any hit were thinned out: in the full panel of roughly 83,000, 20% have a hit.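 How to read the values: 0–100, growth inhibition (40 = 60% inhibited); 0, no net growth; -100 to 0, cell death (-40 = 40% of starting cells died; -100 = all dead).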 Unmarked numbers belong to inactive results. Active and inactive are the calls of the source. Rule for the calls: active = growth percent below 10; inactive = the rest.

The experiment has as its system MDA-MB-468 breast. In words: NCI-60 one-dose screen, 48 h (100 = growth as untreated, 0 = no growth, -100 = all killed). The following applies: 10 µM unless noted.
In the case of `COc1cc2cc(Oc3ccc(NC(=O)c4cc(C(F)(F)F)cc(C(F)(F)F)c4)cc3)c(C)nc2cc1OC`, the growth was 22.8%. On to `C=C1C(=O)O[C@H]2[C@H]1CC/C(COC(=O)c1cn(C)c3ccccc13)=C\CC[C@@]1(C)O[C@@H]21`, for which the growth is -66.4% (active).

As to `CCCCCCNC(=O)c1cc(NCc2cc(O)ccc2O)ccc1O`, the growth was 65.6%. The value for `Cc1ccsc1/C=C/C1=NCCCN1C` was 92.4%; that for `C[C@]12CC[C@@H]3c4ccc(O)c([N+](=O)[O-])c4CC[C@H]3[C@@H]1CCC2=O` was 71%.

With `C#Cc1cccc(Nc2ncnc3cc(OC)c(OCCCCCCC(=O)NO)cc23)c1`, the growth is -44.4% (active). Take `Cc1cc(C)c2nc(Nc3nc(C)c(C)c(=O)[nH]3)nc(C)c2c1`: the growth was -35.8% (active). The value for `CC(C(=O)O)n1cc(C#N)c(=O)[nH]c1=O` (stereo not given) was 103% and 107%; that for `O=C(Nc1ccc(-c2ccc3c(c2)NC(=O)/C3=C\c2ccc[nH]2)cc1)NC1CC1` was -4.36% (active).

For the compound `NC(=O)c1cccc([C@@H]2O[C@H](CO)[C@@H](O)[C@H]2O)c1`, the growth is 87.7%. As to `O=C(OCc1ccc2c(Cl)cc(Cl)c(O)c2n1)N1CCN(C(=O)c2cc3cc(F)ccc3[nH]2)CC1`, the growth is -5.15% (active). Turning to `C#Cc1nc(C2=C(C)C(OC(C)=O)/C(=N/OC(C)=O)C2)cs1` (stereo not given), the growth was -60.7% (active). The value for `CC(C)(C)c1cc(NC(=O)Nc2ccc(-c3cn4c5c(sc4n3)CCc3c[nH]cc3-5)cc2)no1` was 22.6%.

Turning to `NNc1cccc(/C=C/c2ccccc2)cc1=O`, the growth is 38.3%. Then `CCC(=O)c1c(C)[nH]c(C)c1C`, with 54.4%. Take `C#C[C@]1(O)CC[C@H]2[C@@H]3CC=C4c5nc(Nc6ccccc6[N+](=O)[O-])sc5CC[C@]4(C)[C@H]3CC[C@@]21C`: the growth was 70.7%. Regarding `C[C@H]1OCC2(CCN(c3cnc(C(=O)Nc4cc(F)cc5cccnc45)cn3)CC2)[C@H]1N`, the growth was -4.2% (active). For the compound `c1ccc2c3c([nH]c2c1)C(c1ccc(C2NCCc4c2[nH]c2ccccc42)cc1)NCC3` (stereo not given), the growth was -83.2% (active). Take `CN(C)CCNc1ccc2ncc(C#Cc3cncc(C(=O)Nc4ccc(CN5CCN(C)CC5)c(C(F)(F)F)c4)c3)n2n1`: the growth was -67.9% (active). The value for `COC(=O)c1ccc(NC(=O)c2ccc(-c3cccc([N+](=O)[O-])c3)o2)cc1` was 96.5%; that for `COc1cc(-c2nc(SCCC(C)C)nc(Nc3ccccc3)c2C#N)cc(OC)c1OC` was 112%; that for `CCOC(=O)c1cc(N)nc2ccccc12` was 106%.

In the case of `C#C[C@]1(O)CC[C@H]2[C@@H]3CC=C4c5sc(Nc6cc(OC)ccc6OC)nc5CC[C@]4(C)[C@H]3CC[C@@]21C`, the growth is 9.15% (active). Then `COc1cc(/C=N/NC(=O)c2cnn3c2NC(c2ccccc2)C3)cc(OC)c1OC` (stereo not given), with 62.8%; and `Oc1c(CN2CCCC2)cc(COCc2ccc(Br)cc2)c2cccnc12`, with -28.2% (active); and `CCN(CC)c1ccc(/C=N\NC(=O)c2cccc(Nc3ccnc(C(F)(F)F)c3)c2)c(O)c1`, with 24.6%. The value for `COc1cnc2c(c1)C(=O)c1c-2n(CCCNC2=NCCS2)c(=O)c2cc(Cl)ccc12` was -4.65% (active); that for `CC(C)(C)CC(C)(C)Nc1c(-c2ccc(-c3ccccc3)cc2)nc2cnccn12` was 109%; that for `FCc1nc2nc(Cl)c(Cl)nc2[nH]1` was 93.2%.

Turning to `CC1=C(C(=O)n2c3ccccc3c3ccccc32)C(c2cccc([N+](=O)[O-])c2)C(C(=O)n2c3ccccc3c3ccccc32)=C(C)N1`, the growth is 118%. The value for `Nc1nc(Nc2ccccc2SSc2ccccc2Nc2nc(N)nc(-c3cccs3)n2)nc(-c2ccsc2)n1` was 115%; that for `Cc1cc(CC(=O)NCCO)n(CCO)c(=O)c1` was 113%; that for `O=C(NCCc1nccs1)c1cnc2c(S)cccc2c1` was 16.5%. Then `CCn1c(SCC(=O)c2ccc(Br)cc2)nnc1-c1cc2c([nH]c3ccccc32)c(-c2cccc(O)c2)n1`, with 83.9%; and `COc1ccc(Cn2cc(COc3ccc4c5ccnc(C)c5n(CCCc5ccccc5)c4c3)nn2)cc1`, with 62.5%. With `N/C(=N\c1nc2ccccc2s1)NC(=O)Nc1cccc(Cl)c1`, the growth was 35.5%. Then `CSc1nn2c(-c3ccc4ccccc4c3)ccnc2c1C#N`, with 41.3%; and `COc1ccc(C(Cn2ccnc2)Sc2ccc(Cl)c(Cl)c2)cc1` (stereo not given), with 63%. Take `Cc1nc2nc(SCC(=O)O)[nH]c2c(=O)[nH]1`: the growth is 106%.

For the compound `CN(C)c1ccc(/C=N/Nc2nc(N/N=C/c3ccc(N(C)C)cc3)nc(N3CCCCC3)n2)cc1`, the growth was 36.3%.
